# From PubChem BioAssay (NCATS)
# Records with an inconclusive call do not appear. Entries that show only a call come without a potency. The source made the active and inactive calls. Calls follow the shape of the full dose curve.
# Experiment: Confirmatory qHTS for VERO E6 Cytotoxicity Assay: Counterscreen for SARS-CoV-2 CPE Assay (AID 1508605); also: nearly all actives have a fitted effect of over 60% in size
# Conditions: cell viability luminescence; series mostly up to 20 µM
# Potency is read from the fitted curve at half-maximal effect.
row,SMILES,Potency
1,COc1ccc(-c2csc(NC(=O)[C@H]3CCCCN3S(=O)(=O)c3ccc(C)cc3)n2)cc1,inactive
2,COc1ccc2sc(NC(c3ccc(OC(F)F)cc3)c3ccc4cccnc4c3O)nc2c1 (configuration not stated),0.708 µM (active)
3,NC(=O)c1cnc(N[C@@H]2CCCC[C@@H]2N)nc1Nc1cccc(-n2nccn2)c1,inactive
4,C=C1C(=O)O[C@H]2C3=C(C)CCC[C@]3(C)C(=O)C[C@@H]12,10 µM (active)
5,CCc1ccccc1OC[C@@H](O)CN[C@H]1CCCc2ccccc21,inactive
6,CCC(C)CNCC(=O)N1CCc2sccc2C1COc1cccc(C)c1 (configuration not stated),inactive
7,COc1cc(N(C)CCN(C)C)c(N)cc1Nc1nccc(-c2cn(C)c3ccccc23)n1,inactive
8,O=C(c1ccc(-c2ccc(Cl)cc2)o1)N(Cc1ccccn1)c1ccc(N2CCNCC2)cc1,11.2 µM (active)
9,CC1(C)CC[C@]23CO[C@@]4(CCC5[C@@]6(C)CC[C@H](O[C@@H]7OC[C@H](O[C@@H]8O[C@H](CO)[C@@H](O)[C@H](O)[C@H]8O[C@@H]8OC[C@@H](O)[C@H](O)[C@H]8O)[C@H](O)[C@H]7O[C@@H]7O[C@H](CO)[C@@H](O)[C@H](O)[C@H]7O)[C@@](C)(CO)C6CC[C@@]5(C)[C@]4(C)C[C@H]2O)[C@@H]3C1 (some centres not stated),3.03 µM (active)
10,CN(C)CCN(Cc1ccc(-c2ccc(CNCCc3ccccc3)cc2)cc1)C(=O)CCC1CCCC1,3.98 µM (active)
11,Cc1nnc(-c2ccc(-c3ccc(C(=O)Nc4ccc(O)c(N5CCN(C)CC5)c4)cc3)c(C)c2)o1,inactive
12,C=C1Cc2c(Cl)cc3[nH]c4c5c3c2[C@@]2(O)[C@@H]1C[C@@H]2C(C)(C)O[C@H]5C1CC[C@@]2(O)[C@@]35O[C@@H]3[C@H]3OC(C)(C)[C@H]3O[C@H]5CC[C@]2(C)[C@@]41C (some centres not stated),inactive
